Hits are enriched below; roughly 6.8% of the tested compounds scored in any of these assays.
KB-3-1 cytotox: qHTS assay for MDR1-selective chemotherapeutics: Primary screen using the parental adenocarcinoma cell KB-3-1; 400,000 tested, 1.4% active; Potency, µM (series often up to 46.1 µM), hits mostly cytotoxic; AID 1347075, 2019; KB-3-1 viability, CellTiter-Glo ATP luminescence, 72 h; note: % is set by controls: 0 for no effect and ±100 for the full control effect; nearly all actives have a fitted effect of over 60% in size
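Parental KB-3-1 viability, qHTS format: 72 h compound exposure, 37 °C; CellTiter-Glo; media-only wells and DMSO plates as controls; concentration-effect fits on corrected data.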
PINK1 modulator: A Quantitative High throughput Screen to Identify Chemical Modulators of PINK1 Expression; PINK1 immunofluorescence, high-content cytometry, 24 h; Potency, µM (top dose mostly 76.6 µM), inactives show at the highest dose activation (PINK1 increase), most hits filed as activators; 410,000 tested, 0.2% active; AID 624263, 2012; active = well fitted activation curve with a large enough effect; inconclusive = small, poorly fitted or top-dose-only effect; cell line not stated here; note: % of control where 0% means no effect; nearly all actives have a fitted effect of over 65% in size
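Cells are seeded, rested 12 hours, then given compound at five concentrations or DMSO for 24 hours. After fixation, blocking and antibody staining, PINK1 amount and mitochondrial localization are scored; CCCP serves as control.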
PTAP TSG101 blk: qHTS Assay for Iinhibitors of HIV-1 Budding by Blocking the Interaction of PTAP/TSG101; Tumor susceptibility gene 101 protein (Homo sapiens), Q99816; Fluorescence polarization, FITC-PTAP peptide / Tsg101 binding; Potency, µM (doses to about 115 µM), inactives show at the highest dose activity change, negative = inhibition, actives largely listed as inhibitors; 340,000 tested, under 10 active; AID 493005, 2010; active = well fitted inhibition curve with a large enough effect in the main read-out, with a control signal flat, not every such curve was filed as active; inconclusive = small, poorly fitted or top-dose-only effect, or effect the other way, or a change in a side signal; inactive = no such curve, though single readings can be large or run the other way; note: % of control where 0% means no effect
Target sequence (Q99816 whole entry, looked up): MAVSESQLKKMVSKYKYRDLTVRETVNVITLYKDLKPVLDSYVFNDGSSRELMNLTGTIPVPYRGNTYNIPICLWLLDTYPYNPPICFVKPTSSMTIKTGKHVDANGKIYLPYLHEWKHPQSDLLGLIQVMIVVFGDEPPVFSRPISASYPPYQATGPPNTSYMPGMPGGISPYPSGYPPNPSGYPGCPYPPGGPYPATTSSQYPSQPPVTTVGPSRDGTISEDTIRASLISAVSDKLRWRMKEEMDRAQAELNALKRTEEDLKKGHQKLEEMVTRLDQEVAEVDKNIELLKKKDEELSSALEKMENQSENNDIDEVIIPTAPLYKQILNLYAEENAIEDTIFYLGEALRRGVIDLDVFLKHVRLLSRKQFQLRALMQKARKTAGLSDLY
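Steps: Tsg101 binding domain dispensed (10 uM final), compounds pinned in DMSO, FITC-labeled PTAP-motif peptide added (50 nM final); after 20 min binding at room temperature, polarization measured.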
MCF10A rerep: A quantitative high throughput screen for small molecules that induce DNA re-replication in MCF 10a normal breast cells | MCF 10A DNA re-replication, Hoechst nuclear intensity, 48 h | Potency, µM (titrated, usually from 46.1 µM), for inactives: at the highest dose activity, positive = re-replication, actives largely listed as activators | 350,000 tested, 2.9% active; note: % of control where 0% means no effect; nearly all actives have a fitted effect of over 50% in size
SW480 rereplic: A quantitative high throughput screen for small molecules that induce DNA re-replication in SW480 colon adenocarcinoma cells. SW480 DNA re-replication, Hoechst DNA content imaging, 48 h. AID 624297, 2012. 340,000 tested, 1.8% active. Potency, µM (series often up to 46.1 µM), for inactives: at the top dose re-replication activation, most hits filed as activators; note: % of control where 0% means no effect; nearly all actives have a fitted effect of over 55% in size
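Cells (250 per well) received 23 nL compound or DMSO by pin tool and were kept 48 hr at 37 C, 5% CO2. Nuclei were then stained with Hoechst for 40 min and scanned for DNA content.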
KB-V1 cytotox: qHTS assay for MDR1-selective chemotherapeutics: Primary screen using the drug-selected MDR subline cells KB-V1; KB-V1 MDR cells viability, CellTiter-Glo, 72 h; Potency, µM (series often up to 46.1 µM), hits mostly cytotoxic; 400,000 tested, 3.4% active; note: % is set by controls: 0 for no effect and ±100 for the full control effect; nearly all actives have a fitted effect of over 60% in size
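KB-V1, DMEM (no phenol red) + 10% FBS; cpd pin-transferred, titration series; 72 h, 37 degrees C; CellTiter-Glo, luminescence. Data normalized, curve-fit.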
* marks the source's active call; other numbers are inactive results; i = inactive; ? = inconclusive; nt = no result given; ! = a repeat was not active; [ ] = dose if it differs, or a comment. Unless noted, calls come from the whole dose curve; as a rule, active = well fitted curve in the direction sought with a large enough effect; inconclusive = small, poorly fitted or top-dose-only effect, or another doubt; inactive = no such curve, though single readings can be large; an effect the other way counts as inactive or inconclusive. Potency is the fitted concentration of half-maximal effect.

SMILES	KB-3-1 cytotox	PINK1 modulator	PTAP TSG101 blk	MCF10A rerep	SW480 rereplic	KB-V1 cytotox
CC(=O)c1ccc(NC(=O)c2ccc([N+](=O)[O-])o2)cc1	?	1%	-2%	4.6µM*	20%	?
COc1cc(/C=N/Nc2nncn2N)ccc1OCc1c(C)no[n+]1[O-]	i	2%	-6%	18µM*	1%	?
COc1ccc(NC(=O)c2cnc(SC)nc2)cc1	16µM*	12%	-4%	?	?	?
O=C(NN1C(=O)c2ccccc2NC1c1ccc([N+](=O)[O-])o1)c1ccc(Br)cc1 (stereo not drawn)	i	0%	0%	9.2µM*	?	i
CC(=O)Nc1ccc(NC(=O)C2CC(=O)N(c3cccc(Cl)c3)C2)cc1 (stereo not drawn)	i	3%	0%	-4%	1%	i
CCCCCCC[n+]1ccc(/C=C/c2c(C)[nH]c3ccccc23)c2ccccc21	8.2µM*	nt	nt	nt	nt	?
O=C1CN(C(=O)Cc2ccc(F)cc2)C(c2ccccc2)c2cc(Br)ccc2N1 (stereo not drawn)	i	-1%	nt	nt	nt	i
Cc1ccc(NS(=O)(=O)c2ccc(Cl)c(C(=O)Nc3ccccc3-c3nc4ccccc4[nH]3)c2)cc1C	?	19%	2%	5.2µM*	8.2µM*	7.3µM*
Cc1ccc(S(=O)(=O)Nc2ccc(Cl)cc2O)cc1	?	nt	nt	nt	nt	21µM*
Cc1cccc(-n2nnnc2SCn2nnc3ccccc3c2=O)c1	i	11%[38.3 µM]	-4%	18%	-1%	13µM*
COc1ccc(C(=O)C2CCCN(Cc3cnc(N4CCCC4)s3)C2)cc1OC (stereo not drawn)	i	0%	-4%	-2%	-1%	i
COc1ccc(Nc2c3c(nc4ccc(NC(=O)c5cc(Cl)ccc5OC)cc24)CCCC3)cc1OC	?	5%	nt	nt	nt	?
COc1cccc(-c2nc(CS(=O)(=O)CC(=O)Nc3ccccc3Cl)c(C)o2)c1	15µM*	2%	-1%	4%	0%	6.5µM*
O=P(COc1ccccc1)(c1ccccc1)c1ccccc1	i	-1%	2%	2%	-2%	15µM*
Cc1ccc(-c2nc(CSCC(=O)N3CCN(c4ccccn4)CC3)c(C)o2)cc1	?	3%	1%	10%	8%	?
CCn1nc(NC(=O)c2ccccc2)c2cc3cccc(C)c3nc21	i	6%	-1%	6.5µM*	12µM*	i
COc1ccc(Cl)cc1C(=O)NCC(c1ccc(N(C)C)cc1)N1CCCC1 (stereo not drawn)	?	0%	nt	nt	nt	?
Cc1ccc(C)c(OCc2ccc(C(=O)N3N=C(C(F)F)CC3(O)C(F)F)o2)c1 (stereo not drawn)	?	7%	1%	?	16%	i
CC(C)CN(C)Cc1c(C(=O)N2CCc3ccccc3C2)nc2ccc(Cl)cn12	?	0%	-4%	11%	2%	16µM*
Cn1c(N2CCN(C(c3ccccc3)c3ccccc3)CC2)nc2ccccc21	?	4%	-5%	23µM*	?	?
COc1ccc(NC(=O)CCCn2c(=O)c3sccc3n(Cc3ccc(C)cc3C)c2=O)cc1	i	0%	-2%	25%	2%	8.2µM*
COc1cc(/C=C2\CCC(C3CCCC3)C2=O)cc(OC)c1OC (stereo not drawn)	i	8%	-4%	22%	-5%	i
CC1=C(c2ccc(C)cc2)S(=O)(=O)N(Cc2ccc(C(=O)NCc3cccc(C)c3)cc2)C1=O	nt	2%	nt	nt	nt	nt
CCS(=O)(=O)c1ncc(Cl)c(C(=O)Nc2ccccc2OC)n1	2.6µM*	0%	-3%	2.3µM*	2.9µM*	?
CCc1nc2c(OCc3ccccc3)cccn2c1N(C)C(=O)Nc1ccccc1OC	i	1%	nt	nt	nt	i
SMILES	KB-3-1 cytotox	PINK1 modulator	PTAP TSG101 blk	MCF10A rerep	SW480 rereplic	KB-V1 cytotox
CC(C)Cn1c(SC(C)C(=O)Nc2ccc3c(c2)OCCO3)nc2ccccc2c1=O (stereo not drawn)	i	-1%[38.3 µM]	-6%	5%	7%	21µM*
CSc1nsc(/C=C/Nc2cccc(Cl)c2)c1C#N	i	5%	4%	9.2µM*	19%	i
O=C(NC1CC(=O)N(c2cccc(F)c2)C1)c1ccc(S(=O)(=O)N2CCCC2)cc1 (stereo not drawn)	nt	0%	nt	nt	nt	nt
O=C(CCN1CCOCC1)c1ccccc1	i	nt	-7%	2.6µM*	199%	i
COc1cccc(NC(=O)Nc2cc(-c3cn4cccnc4n3)ccc2OC)c1	i	3%	nt	nt	nt	i
Cc1cc(OCCOc2cccc3cccnc23)cc(C)c1Cl	i	9%	-1%	23µM*	11%	i
CCCCC[C@H]1CN(Cc2ccccc2)C(=O)[C@@H]1CC(=O)NCc1ccc(OC)cc1	?	-1%	nt	23%	1%	18µM*!
Cc1ccc(NC(=O)C(CC(C)C)NS(=O)(=O)c2ccc3c(c2)oc(=O)n3C)c(C)c1 (stereo not drawn)	i	2%	nt	nt	nt	i
COc1ccc2c(C)nc(N/C(N)=N/S(=O)(=O)c3ccc(C)cc3)nc2c1	i	0%	-6%	-6%	2%	i
Cc1ccc(S(=O)(=O)/N=C(\N)Nc2nc(C)c3ccccc3n2)cc1	i	-1%	-6%	?	-79%	9.2µM*
C=CCNCCOCCOc1ccccc1-c1ccccc1	i	2%	0%	3%	?	i
COc1cc(/C=C/C(=O)NCc2nc3ccccc3[nH]2)cc(OC)c1OC	i	3%	-1%	2%	-2%	i
CN1N=C(N)c2cn(C3OC(COP(=O)(O)O)C(O)C3O)c3ncnc1c23 (stereo not drawn)	1.8µM*	-4%	-1%	4%	1%	?
Cc1cccc(-c2nc3cc(NC(=O)c4ccc(OCC(C)C)cc4)ccc3o2)c1	nt	1%	nt	nt	nt	nt

Screening data deposited in PubChem BioAssay by National Center for Advancing Translational Sciences (NCATS).
